PubChem BioAssay (NCATS)
Where “and” joins values, the source holds several entries; their conditions need not be identical. Equal values may be shown once. Results filed as inconclusive are left out. A call without a number means that no potency is given here. Some compounds were tested as several samples or in several runs, with calls that do not always agree. Calls of active or inactive are those of the source. Calls come from the whole dose curve; as a rule, active = well fitted curve in the direction sought with a large enough effect; inconclusive = small, poorly fitted or top-dose-only effect, or another doubt; inactive = no such curve, though single readings can be large; an effect the other way counts as inactive or inconclusive.

assay: Primary qHTS for inhibitors of nuclear receptor binding SET domain protein 2 (NSD2) in an isogenic RCH-ACV NSD2 p.E1099K mutant (9B) (AID 1645876); conditions: RCH-ACV NSD2 E1099K (9B) viability, CellTiter-Glo, 72 h; series mostly up to 44.9 µM
Note: nearly all actives have a fitted effect of over 70% in size.
Potency is the fitted concentration of half-maximal effect.

Compound	Potency	outcome
CC(C)(Sc1cc(C(C)(C)C)c(O)c(C(C)(C)C)c1)Sc1cc(C(C)(C)C)c(O)c(C(C)(C)C)c1	inactive	
COC(=O)Nc1nc2ccc(Sc3ccccc3)cc2[nH]1	266 nM (active) and 417 nM (active)	
N[C@@H](Cc1ccc(O)c(O)c1)C(=O)O	inactive	
C[C@@H](NCCCc1cccc(C(F)(F)F)c1)c1cccc2ccccc12	13.3 µM (active) and 18.6 µM (active)	
Cc1ncc([N+](=O)[O-])n1CCO	inactive	
Cc1nnc(NS(=O)(=O)c2ccc(N)cc2)s1	inactive	
COc1cc(NCc2ccc3nc(N)nc(N)c3c2C)cc(OC)c1OC	13.3 nM (active) and 1.05 µM (active)	
CC(C)NCC(O)c1ccc(NS(C)(=O)=O)cc1 (centres undefined)	inactive	
NS(=O)(=O)c1cc2c(cc1Cl)NC(C(Cl)Cl)NS2(=O)=O (centres undefined)	inactive	
C[C@@H](CN1CC(=O)NC(=O)C1)N1CC(=O)NC(=O)C1	16.8 µM (active) and 5.25 µM (active)	
COc1c(N2CCNC(C)C2)c(F)cc2c(=O)c(C(=O)O)cn(C3CC3)c12 (centres undefined)	inactive	
CC(=O)Oc1ccccc1C(=O)Nc1ncc([N+](=O)[O-])s1	inactive	
CCCCS(=N)(=O)CCC(N)C(=O)O (centres undefined)	inactive	
Nc1[nH]c(=O)ncc1F	inactive	
CCC(=O)O[C@]1(C(=O)CCl)[C@@H](C)C[C@H]2[C@@H]3CCC4=CC(=O)C=C[C@]4(C)[C@@]3(F)[C@@H](O)C[C@@]21C	23.5 µM (active)	
O=NN(CCCl)C(=O)NC1CCCCC1	inactive	

Compound	Potency	outcome
COc1cnc(NS(=O)(=O)c2ccc(N)cc2)nc1	inactive	
CN(CCOc1ccc(CC2SC(=O)NC2=O)cc1)c1ccccn1 (centres undefined)	inactive	
CNC(=O)c1cc(Oc2ccc(NC(=O)Nc3ccc(Cl)c(C(F)(F)F)c3)cc2)ccn1	9.34 µM (active) and 21.1 µM (active) and 5.15 µM (active)	
Cc1oc(=O)oc1CN1CCN(c2cc3c(cc2F)c(=O)c(C(=O)O)c2n3C(C)S2)CC1 (centres undefined)	inactive	
O=S(=O)(O)CCS	inactive	
COc1ccc(C(=O)CC(=O)c2ccc(C(C)(C)C)cc2)cc1	inactive	
CCn1cc(C(=O)O)c(=O)c2cc(F)c(N3CCN(C)CC3)cc21	inactive	
O=C(O)c1cccnc1	inactive	
CC[C@H](C)C(=O)O[C@H]1C[C@@H](C)C=C2C=C[C@H](C)[C@H](CC[C@@H]3C[C@@H](O)CC(=O)O3)[C@H]21	16.8 µM (active) and 10.5 µM (active)	
N[C@@H](C(=O)N[C@@H]1C(=O)N2C(C(=O)O)=C(Cl)CS[C@H]12)c1ccccc1		inactive [at 9.23 µM]
Nc1nc(F)nc2c1ncn2[C@@H]1O[C@H](CO)[C@@H](O)[C@@H]1O	2.09 µM (active) and 94.4 nM (active) and 1.29 µM (active)	
CC(C(=O)O)c1ccc2c(c1)CC(=O)c1ccccc1S2 (centres undefined)	inactive	
CC(C)(C)C(=O)OCOP(=O)(COCCn1cnc2c(N)ncnc21)OCOC(=O)C(C)(C)C	7.5 µM (active) and 7.42 µM (active)	
NC(=O)c1cccnc1	inactive	
CCCc1cc(C(N)=S)ccn1	inactive	
O=P(O)(O)C(O)(Cc1cccnc1)P(=O)(O)O	inactive	

assay: Primary qHTS for inhibitors of nuclear receptor binding SET domain protein 2 (NSD2) in an RCH-ACV wild type WT cells (2C) (AID 1645877); conditions: RCH-ACV (leukaemia line) NSD2 WT (2C) viability, CellTiter-Glo, 72 h; series mostly up to 44.9 µM

Compound	Potency	activity change, negative = cell killing
CC(C)(Sc1cc(C(C)(C)C)c(O)c(C(C)(C)C)c1)Sc1cc(C(C)(C)C)c(O)c(C(C)(C)C)c1	inactive and 8.33 µM (active)	
COC(=O)Nc1nc2ccc(Sc3ccccc3)cc2[nH]1	266 nM (active) and 372 nM (active)	
N[C@@H](Cc1ccc(O)c(O)c1)C(=O)O	inactive	
C[C@@H](NCCCc1cccc(C(F)(F)F)c1)c1cccc2ccccc12	15 µM (active) and 14.8 µM (active)	
Cc1ncc([N+](=O)[O-])n1CCO	inactive	
Cc1nnc(NS(=O)(=O)c2ccc(N)cc2)s1	inactive	
COc1cc(NCc2ccc3nc(N)nc(N)c3c2C)cc(OC)c1OC	15 nM (active) and 1.18 µM (active)	
CC(C)NCC(O)c1ccc(NS(C)(=O)=O)cc1 (centres undefined)	inactive	
NS(=O)(=O)c1cc2c(cc1Cl)NC(C(Cl)Cl)NS2(=O)=O (centres undefined)	inactive	
C[C@@H](CN1CC(=O)NC(=O)C1)N1CC(=O)NC(=O)C1	8.33 µM (active)	
COc1c(N2CCNC(C)C2)c(F)cc2c(=O)c(C(=O)O)cn(C3CC3)c12 (centres undefined)	inactive	
CC(=O)Oc1ccccc1C(=O)Nc1ncc([N+](=O)[O-])s1	inactive	
CCCCS(=N)(=O)CCC(N)C(=O)O (centres undefined)	inactive	
Nc1[nH]c(=O)ncc1F	inactive	
CCC(=O)O[C@]1(C(=O)CCl)[C@@H](C)C[C@H]2[C@@H]3CCC4=CC(=O)C=C[C@]4(C)[C@@]3(F)[C@@H](O)C[C@@]21C	inactive and 1 nM (active)	
O=NN(CCCl)C(=O)NC1CCCCC1	inactive	

Compound	Potency	activity change, negative = cell killing
COc1cnc(NS(=O)(=O)c2ccc(N)cc2)nc1	inactive	
CN(CCOc1ccc(CC2SC(=O)NC2=O)cc1)c1ccccn1 (centres undefined)	inactive	
CNC(=O)c1cc(Oc2ccc(NC(=O)Nc3ccc(Cl)c(C(F)(F)F)c3)cc2)ccn1	7.42 µM (active) and 5.15 µM (active)	
Cc1oc(=O)oc1CN1CCN(c2cc3c(cc2F)c(=O)c(C(=O)O)c2n3C(C)S2)CC1 (centres undefined)	inactive	
O=S(=O)(O)CCS	inactive	
COc1ccc(C(=O)CC(=O)c2ccc(C(C)(C)C)cc2)cc1	inactive	
CCn1cc(C(=O)O)c(=O)c2cc(F)c(N3CCN(C)CC3)cc21	inactive	
O=C(O)c1cccnc1	inactive	
CC[C@H](C)C(=O)O[C@H]1C[C@@H](C)C=C2C=C[C@H](C)[C@H](CC[C@@H]3C[C@@H](O)CC(=O)O3)[C@H]21	8.33 µM (active)	
N[C@@H](C(=O)N[C@@H]1C(=O)N2C(C(=O)O)=C(Cl)CS[C@H]12)c1ccccc1		-2.72% [at 9.23 µM] (inactive)
Nc1nc(F)nc2c1ncn2[C@@H]1O[C@H](CO)[C@@H](O)[C@@H]1O	2.63 µM (active) and 84.1 nM (active) and 1.29 µM (active)	
CC(C(=O)O)c1ccc2c(c1)CC(=O)c1ccccc1S2 (centres undefined)	inactive	
CC(C)(C)C(=O)OCOP(=O)(COCCn1cnc2c(N)ncnc21)OCOC(=O)C(C)(C)C	6.68 µM (active) and 7.42 µM (active)	
NC(=O)c1cccnc1	inactive	
CCCc1cc(C(N)=S)ccn1	inactive	
O=P(O)(O)C(O)(Cc1cccnc1)P(=O)(O)O	inactive	
